Measurements as given in PubChem BioAssay (NCATS).
Values joined by “and” are separate entries in the source; they are usually repeats but may differ in a detail not shown here. Equal values may be shown once. Results filed as inconclusive are left out. Active and inactive are the calls of the source. Unless noted, calls come from the whole dose curve.

Columns and labels:
[1] = target: Androgen receptor (Homo sapiens) (UniProt P10275); assay: qHTS assay for small molecule agonists of androgen receptor signaling (AID 588515; active = well fitted curve in the direction sought with a large enough effect in the signal ratio, with a control signal flat; the % refers to the signal ratio; note: % is set by controls: 0 for no effect and ±100 for the full control effect); settings: AR-UAS-bla HEK293, beta-lactamase ratio, agonist 16 h; activation: active compounds read high
Method in brief: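 Stimulation of an AR-responsive β-lactamase reporter in GripTite HEK293 cells was measured after 16 h compound exposure at 37 °C, via CCF4 fluorescence after 2 h RT. EC50 from Hill fits, normalized to R1881 at 30 nM.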

[2] = target: Androgen receptor (Homo sapiens) (UniProt P10275); assay: qHTS assay for small molecule antagonists of androgen receptor signaling (AID 588516; active = well fitted curve in the direction sought with a large enough effect in the signal ratio, with a control signal flat, not every such curve was filed as active; the % refers to the signal ratio; note: % is set by controls: 0 for no effect and ±100 for the full control effect)
Method in brief: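 Antagonist mode: inhibition of R1881-stimulated (10 nM final) bla reporter in GeneBLAzer AR HEK 293 cells, 16 h at 37C, compounds titrated. IC50 and efficacy from Hill-equation fits of 405/460–530 nm FRET ratios.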

[3] = target: Bile acid receptor (Homo sapiens) (UniProt Q96RI1); assay: qHTS assay for small molecule antagonists of farnesoid X receptor signaling (AID 588526); note: potency is the fitted concentration of half-maximal effect
Method in brief: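 Beta-lactamase reporter antagonist mode: HEK293T FXR-UAS-bla cells, titrated compound, CDCA stimulation, 16 h 37 C, CCF4 dye 2 h RT. Data normalized to CDCA 50 uM and DMSO; Hill-fit IC50.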

[4] = target: Peroxisome proliferator-activated receptor delta (Homo sapiens) (UniProt Q03181); assay: qHTS assay for small molecule antagonists of peroxisome proliferator-activated receptor delta signaling (AID 588535; active = well fitted inhibition curve with a large enough effect in the signal ratio, with a control signal flat, not every such curve was filed as active; the % refers to the signal ratio)
Method in brief: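 Titrations were run on PPAR-delta-UAS-bla HEK293T cells in charcoal/dextran-stripped serum, incubated 18 h at 37 C. CCF4 fluorescence (460/530 nm) after 2 h RT; Hill equation yields IC50 and maximal response.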

[5] = target: Vitamin D3 receptor (Homo sapiens) (UniProt P11473); assay: qHTS assay for small molecule antagonists of vitamin D receptor signaling (AID 588541);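 note: receptor activated by calcitriol during compound treatment; series mostly up to about 77 µM; % is set by controls: 0 for no effect and ±100 for the full control effect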
Method in brief: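 Antagonist-mode beta-lactamase reporter assay: HEK293T VDR-UAS-bla cells were exposed to titrated compound alongside 1-alpha,25-dihydroxyvitamin D3 at 3 nM final for 16 h. Values were normalized to the 50 nM agonist control and DMSO basal, with IC50 and efficacy from Hill equation fits.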

[6] = qHTS assay for small molecule agonists of the antioxidant response element (ARE) signaling pathway (AID 651741; active = well fitted activation curve with a large enough effect in the signal ratio; the % refers to the signal ratio; note: potency is the fitted concentration of half-maximal effect; for activation: % of control where 0% means no effect)
Method in brief: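 Beta-lactamase reporter under ARE control in HepG2 cells, 2,000 per well, was induced by 16 h compound treatment at 37 C. Read-out was fluorescence from LiveBLAzer B/G FRET substrate after 2 h at room temperature.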

[7] = qHTS assay for small molecule activators of the nuclear factor-kappa B (NF-kB) signaling pathway (AID 651749; active = well fitted activation curve with a large enough effect in the signal ratio; the % refers to the signal ratio; note: series mostly up to about 77 µM; % of control where 0% means no effect); settings: NF-kB-bla ME-180 cells, beta-lactamase FRET ratio, 16 h; activation: active compounds read high
Method in brief: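 Activation measured after 16 hr compound treatment at 37C, 5% CO2, of 2,000 ME-180 cells/well stably expressing an NF-kB response element–driven beta-lactamase reporter, via FRET-disruption fluorescence.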

[8] = target: Peroxisome proliferator-activated receptor gamma (Homo sapiens) (UniProt P37231); assay: qHTS assay for small molecule antagonists of peroxisome proliferator-activated receptor gamma signaling (AID 588537; active = well fitted inhibition curve with a large enough effect in the signal ratio, with a control signal flat, not every such curve was filed as active; the % refers to the signal ratio;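 note: reporter cells co-stimulated with 50 nM rosiglitazone agonist during compound treatment; % of control where 0% means no effect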)
Method in brief: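 Antagonist-mode β-lactamase reporter screen run as a titration series. HEK293 PPARγ-UAS-bla cells are stimulated with rosiglitazone (50 nM final) for 16 h, then CCF4 is read at 460/530 nm. Data are scaled between DMSO and rosiglitazone and fitted to the Hill equation.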

[9] = qHTS assay for small molecule activators of the p53 signaling pathway (AID 651743; active = well fitted activation curve with a large enough effect in the signal ratio, not every such curve was filed as active; the % refers to the signal ratio; note: series mostly up to about 92 µM; % of control where 0% means no effect); settings: HCT-116 p53RE-bla, beta-lactamase FRET ratio, 16 h; activation: active compounds read high
Method in brief: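 After 16 hours compound treatment at 37 C, HCT-116 cells stably expressing p53RE-driven beta-lactamase were loaded with LiveBLAzer B/G FRET substrate for 2 hours at room temperature. Fluorescence intensity served as the p53 activation read-out.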

[10] = target: Estrogen receptor (Homo sapiens) (UniProt P03372); assay: qHTS assay for small molecule antagonists of estrogen receptor alpha signaling (AID 588513; active = well fitted curve in the direction sought with a large enough effect in the signal ratio, with a control signal flat, not every such curve was filed as active; the % refers to the signal ratio; note: potency is the fitted concentration of half-maximal effect)
Method in brief: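 Antagonist mode: inhibition of 0.5 nM 17-beta-estradiol-driven beta-lactamase reporter in HEK 293 ER-alpha-UAS-bla cells, 18 h at 37C, CCF4 readout after 2 h at RT. Normalised to estradiol and DMSO; titration fitted to Hill.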

Peroxisome proliferator-activated receptor delta (Homo sapiens), sequence (Q03181 whole entry, looked up): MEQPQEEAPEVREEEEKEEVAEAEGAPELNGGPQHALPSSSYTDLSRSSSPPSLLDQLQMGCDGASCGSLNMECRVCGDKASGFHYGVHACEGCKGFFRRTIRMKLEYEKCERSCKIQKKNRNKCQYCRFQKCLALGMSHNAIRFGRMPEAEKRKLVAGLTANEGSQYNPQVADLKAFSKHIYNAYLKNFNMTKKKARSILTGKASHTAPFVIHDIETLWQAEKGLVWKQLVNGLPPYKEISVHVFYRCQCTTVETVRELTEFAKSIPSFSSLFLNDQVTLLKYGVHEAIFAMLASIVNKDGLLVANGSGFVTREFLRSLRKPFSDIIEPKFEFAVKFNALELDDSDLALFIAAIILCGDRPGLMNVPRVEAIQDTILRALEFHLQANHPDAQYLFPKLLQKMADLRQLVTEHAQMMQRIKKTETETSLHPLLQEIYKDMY
Bile acid receptor (Homo sapiens), sequence (Q96RI1 whole entry, looked up): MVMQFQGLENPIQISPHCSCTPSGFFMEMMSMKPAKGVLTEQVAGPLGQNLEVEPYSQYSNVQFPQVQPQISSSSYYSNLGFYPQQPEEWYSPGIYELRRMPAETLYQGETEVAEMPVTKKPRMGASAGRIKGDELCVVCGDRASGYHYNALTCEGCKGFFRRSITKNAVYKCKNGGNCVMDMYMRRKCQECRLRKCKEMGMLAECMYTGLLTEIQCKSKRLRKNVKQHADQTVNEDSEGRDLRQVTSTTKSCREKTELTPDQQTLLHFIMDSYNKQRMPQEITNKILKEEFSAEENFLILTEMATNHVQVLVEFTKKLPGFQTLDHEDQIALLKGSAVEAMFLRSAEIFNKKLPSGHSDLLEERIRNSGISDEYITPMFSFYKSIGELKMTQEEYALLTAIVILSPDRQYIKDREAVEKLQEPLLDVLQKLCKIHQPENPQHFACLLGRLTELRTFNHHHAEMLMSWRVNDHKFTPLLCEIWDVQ
Peroxisome proliferator-activated receptor gamma (Homo sapiens), sequence (P37231 whole entry, looked up): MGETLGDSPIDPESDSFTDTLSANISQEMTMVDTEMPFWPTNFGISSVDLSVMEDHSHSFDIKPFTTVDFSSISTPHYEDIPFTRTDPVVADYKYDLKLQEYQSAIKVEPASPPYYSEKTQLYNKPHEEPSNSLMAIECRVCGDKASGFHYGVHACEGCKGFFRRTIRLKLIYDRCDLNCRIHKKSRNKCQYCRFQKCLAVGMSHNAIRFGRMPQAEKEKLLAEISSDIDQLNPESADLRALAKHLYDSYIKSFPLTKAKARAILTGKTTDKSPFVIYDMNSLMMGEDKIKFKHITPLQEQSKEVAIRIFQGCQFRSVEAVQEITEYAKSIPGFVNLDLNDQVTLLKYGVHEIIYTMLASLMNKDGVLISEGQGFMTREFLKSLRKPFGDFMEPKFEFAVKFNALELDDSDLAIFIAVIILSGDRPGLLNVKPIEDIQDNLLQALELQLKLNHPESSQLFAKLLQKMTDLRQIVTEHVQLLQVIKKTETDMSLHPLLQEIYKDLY
Estrogen receptor (Homo sapiens), sequence (P03372 whole entry, looked up): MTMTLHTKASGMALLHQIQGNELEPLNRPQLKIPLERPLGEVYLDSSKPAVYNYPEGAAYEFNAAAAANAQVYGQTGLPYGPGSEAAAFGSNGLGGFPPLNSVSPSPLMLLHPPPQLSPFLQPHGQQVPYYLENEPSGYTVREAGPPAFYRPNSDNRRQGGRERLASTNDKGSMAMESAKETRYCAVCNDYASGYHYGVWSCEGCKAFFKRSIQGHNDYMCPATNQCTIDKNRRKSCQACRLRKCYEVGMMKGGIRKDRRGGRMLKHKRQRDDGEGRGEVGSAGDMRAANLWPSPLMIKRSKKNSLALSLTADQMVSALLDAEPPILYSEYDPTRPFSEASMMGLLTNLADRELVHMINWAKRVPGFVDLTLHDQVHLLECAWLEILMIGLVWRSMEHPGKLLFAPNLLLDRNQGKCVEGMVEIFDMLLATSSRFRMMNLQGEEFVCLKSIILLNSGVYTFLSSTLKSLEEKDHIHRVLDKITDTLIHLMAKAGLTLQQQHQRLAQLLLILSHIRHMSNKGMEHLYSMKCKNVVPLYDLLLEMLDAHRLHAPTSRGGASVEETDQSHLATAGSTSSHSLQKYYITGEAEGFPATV
Vitamin D3 receptor (Homo sapiens), sequence (P11473 whole entry, looked up): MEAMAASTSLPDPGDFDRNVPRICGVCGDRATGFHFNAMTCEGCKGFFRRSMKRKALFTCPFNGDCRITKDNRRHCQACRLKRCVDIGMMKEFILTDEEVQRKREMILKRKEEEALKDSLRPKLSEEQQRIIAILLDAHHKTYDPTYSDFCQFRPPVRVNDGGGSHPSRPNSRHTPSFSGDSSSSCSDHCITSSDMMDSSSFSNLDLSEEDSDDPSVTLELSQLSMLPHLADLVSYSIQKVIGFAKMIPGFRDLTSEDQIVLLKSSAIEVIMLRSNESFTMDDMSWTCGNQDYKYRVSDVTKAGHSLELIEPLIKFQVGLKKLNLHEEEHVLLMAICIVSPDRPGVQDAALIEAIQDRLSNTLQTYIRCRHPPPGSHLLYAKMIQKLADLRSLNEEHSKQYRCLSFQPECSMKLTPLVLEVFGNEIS
Androgen receptor (Homo sapiens), sequence (P10275 whole entry, looked up): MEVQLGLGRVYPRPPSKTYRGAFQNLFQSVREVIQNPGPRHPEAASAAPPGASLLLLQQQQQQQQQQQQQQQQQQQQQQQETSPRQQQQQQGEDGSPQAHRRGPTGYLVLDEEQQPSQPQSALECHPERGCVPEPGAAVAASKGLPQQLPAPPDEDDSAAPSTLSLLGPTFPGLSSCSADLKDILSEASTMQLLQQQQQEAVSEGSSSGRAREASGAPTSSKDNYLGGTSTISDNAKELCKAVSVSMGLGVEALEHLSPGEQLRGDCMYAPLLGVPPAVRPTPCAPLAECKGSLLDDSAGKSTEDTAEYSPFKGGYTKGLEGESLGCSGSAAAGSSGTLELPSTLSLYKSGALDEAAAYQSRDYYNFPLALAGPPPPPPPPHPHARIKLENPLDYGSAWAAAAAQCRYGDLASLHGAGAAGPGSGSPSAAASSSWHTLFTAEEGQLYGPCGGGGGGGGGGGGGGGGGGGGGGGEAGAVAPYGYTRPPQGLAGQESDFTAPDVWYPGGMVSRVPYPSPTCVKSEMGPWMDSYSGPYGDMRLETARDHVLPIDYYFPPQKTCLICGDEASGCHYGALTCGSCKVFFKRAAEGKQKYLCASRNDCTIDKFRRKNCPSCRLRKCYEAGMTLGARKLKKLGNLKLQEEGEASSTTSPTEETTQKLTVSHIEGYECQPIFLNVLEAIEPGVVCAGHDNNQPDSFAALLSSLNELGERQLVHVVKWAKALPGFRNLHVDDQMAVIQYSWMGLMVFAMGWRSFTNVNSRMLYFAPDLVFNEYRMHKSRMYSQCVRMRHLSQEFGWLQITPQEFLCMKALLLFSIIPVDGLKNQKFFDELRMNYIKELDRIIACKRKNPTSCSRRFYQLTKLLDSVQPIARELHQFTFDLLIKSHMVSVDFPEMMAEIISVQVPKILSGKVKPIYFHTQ

Cc1ccc(N=Nc2c(O)ccc3ccccc23)c([N+](=O)[O-])c1
active: Potency [6] 24.3 µM
inactive: activation [1] 8.82% | outcome [2] | Potency [3] | Potency [4] | Potency [5] | activation [7] -0.237%

CC(=O)Nc1ccc(N=Nc2cc(C)ccc2O)cc1
active: Potency [6] 17.2 µM
inactive: activation [1] -4.42% | outcome [2] | Potency [4] | activation [7] -1.84%

O=C(O)CN(CCO)CCN(CC(=O)O)CC(=O)O
inactive: activation [1] 3.88% | outcome [2] | Potency [3] | Potency [4] | Potency [8] | Potency [5] | Potency [6] | activation [9] -0.291% | activation [7] -1.52%

C[Si](C)(C)N[Si](C)(C)C
inactive: Potency [10] | Potency [8] | Potency [5]

CCCCCCCCCC(C)=O
inactive: activation [1] -3.13% | outcome [2] | Potency [8] | Potency [6] | activation [9] -2.23%

c1ccc2cc3c(ccc4ccccc43)cc2c1
inactive: Potency [10] | Potency [3] | Potency [8]

Cn1sccc1=O
inactive: Potency [10] | Potency [3] | Potency [4]

CC(C)CCCCCCc1ccc(OCCOCCO)cc1
active: Potency [10] 28.2 µM [inhibitor]

COc1ccc(OC)c(OC)c1
inactive: Potency [10] | Potency [3] | Potency [8] | Potency [5] | Potency [6]

O=C(O)C(Oc1ccc(Cl)cc1)Oc1ccc(Cl)cc1
inactive: activation [1] -5.73% | outcome [2] | Potency [3] | Potency [4] | Potency [6] | activation [9] 2.64% | activation [7] 0.776%

CCCCCCCOC(=O)c1ccccc1C(=O)OCCCCCCC
inactive: activation [1] -1.72% | outcome [2] | Potency [3] | Potency [4] | Potency [5] | activation [9] -3.71% | activation [7] -1.95%

CCC(=O)C1C(=O)CC(C(=O)O)CC1=O (stereo not drawn)
inactive: Potency [10] | activation [1] -3.36% | Potency [3] | Potency [5] | activation [7] 0.776%

CCOC(=O)c1ccccc1C
inactive: Potency [10] | Potency [3] | Potency [8] | Potency [6] | activation [9] 2.88% | activation [7] 0.727%

CN(C)Cc1cc(CN(C)C)c(O)c(CN(C)C)c1
inactive: activation [1] -17.5% | outcome [2] | Potency [3] | Potency [6] | activation [9] -4% | activation [7] -0.675%

CC1(C)[C@@H]([C@@H](Br)C(Br)(Br)Br)[C@H]1C(=O)O[C@H](C#N)c1cccc(Oc2ccccc2)c1
active: Potency [6] 21.7 µM
inactive: activation [1] -17.3% | activation [9] 11.9%

CCOC(=O)C(C)Oc1ccc(Oc2cnc3cc(Cl)ccc3n2)cc1 (stereo not drawn)
inactive: Potency [3] | Potency [8] | Potency [5]

C=CCOC(=O)CC(C)C
inactive: Potency [3] | Potency [4] | Potency [6] | activation [7] -0.542%

O=c1[nH]sc2ccccc12
active: Potency [3] 44.7 µM | Potency [6] 27.3 µM
inactive: Potency [8] | activation [9] -3.28% | activation [7] -1.58%

C=CC(=O)OCC[N+](C)(C)C
inactive: Potency [3] | Potency [8] | Potency [5] | Potency [6] | activation [9] 2.09%

CNc1nc(=O)n(C2CCC(O)CC2)c(=O)n1C (stereo not drawn)
inactive: outcome [2] | Potency [3] | Potency [4] | Potency [5] | activation [9] 1.92% | activation [7] -0.329%

c1ccc(B(c2ccccc2)c2ccccc2)cc1
inactive: Potency [3] | Potency [4] | Potency [8] | Potency [5] | activation [7] -3.07%

OCC(CO)(CO)COCC(CO)(CO)CO
inactive: Potency [3] | Potency [8] | Potency [5] | Potency [6] | activation [9] -2.73% | activation [7] -2.64%

CCCCC(CC)COP(=O)(O)OCC(CC)CCCC (stereo not drawn)
inactive: Potency [3] | Potency [4] | Potency [5]
active: Potency [6] 54.5 µM

Cl[Si](Cl)(c1ccccc1)c1ccccc1
active: Potency [6] 54.5 µM
inactive: Potency [3] | Potency [8] | activation [9] -1.29%

CCCCCCCCCCO
inactive: Potency [3] | Potency [8] | Potency [6] | activation [9] 1.66% and 2.49%

Nc1c(N=Nc2ccc(S(=O)(=O)CCOS(=O)(=O)O)cc2)c(S(=O)(=O)O)cc2cc(S(=O)(=O)O)c(N=Nc3ccc(S(=O)(=O)CCOS(=O)(=O)O)cc3)c(O)c12
active: Potency [6] 30.6 µM
inactive: activation [1] 7.7% | Potency [3] | Potency [5] | activation [9] -4.94% | activation [7] 1.61%

C/C=C/C/C=C\CCCCCCCCOC(C)=O
inactive: Potency [3] | Potency [5] | Potency [6] | activation [9] -0.736%

O=c1n(CCO)c(=O)n(CCO)c(=O)n1CCO
active: Potency [6] 30.6 µM
inactive: Potency [3] | Potency [4] | Potency [5] | activation [9] 3.11% | activation [7] 4.3%

CCCCOC(=O)[C@@H](C)Oc1ccc(Oc2ccc(C(F)(F)F)cn2)cc1
inactive: Potency [3] | Potency [4] | Potency [8] | Potency [5] | Potency [6] | activation [9] -5.64% and -5.4% | activation [7] -0.296% and -2.63%

C=C(C)C(=O)OCCCCCCCCCCCC
inactive: Potency [4] | Potency [8] | Potency [5] | activation [9] 1.89% | activation [7] -0.811%

CC(C)(C)c1cccc(C(C)(C)C)c1O
inactive: Potency [3] | Potency [8] | Potency [6] | activation [9] -0.526% | activation [7] -0.872%

CC(C)c1ccc(C(C)C)cc1
inactive: Potency [3] | Potency [5] | Potency [6] | activation [9] -6.39%
